Source: PubChem (National Center for Advancing Translational Sciences (NCATS))
Compounds with a hit are over-represented: about 13% of the library has one in this group of screens.
HCMV inh – human cytomegalovirus inhibition. AID 1259415. HFF cells, HCMV-luciferase reporter, 72 h; hits give low values. activity change, negative = inhibition, % at 57.5 µM. hit rate 4.5% among 410,000; in the data active = activity change below about -60%; inconclusive = no clear call, values can overlap the other calls; inactive = above about -39%
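Two compound doses tested in HFFs infected with HCMV-luciferase, MOI 1 PFU/cell, 72 h at 37C. Lysate luminescence read with OneGlo; data normalized against buffer-only and 10uM Salinomycin inhibitor controls.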
HCV inhibitor – inhibitors of hepatitis C virus infection; Huh7.5.1 HCVcc-Cre infection, luciferase reporter, 44 h; Potency, µM (doses to about 41.8 µM), usual class: inhibitors; hit rate 3.4% among 340,000
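Reporter virus HCVcc-Cre (~0.5 moi) infects cells exposed to compound; seeding density 1,000 cells/well with 4 h settling beforehand. Luminescence, 15 sec read, taken 44 h post-infection following a 15 min RT substrate incubation.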
Pf growth 48h – P. falciparum growth inhibition at 48 hours (one generation); P. falciparum luciferase growth in erythrocytes, 48 h; AID 504832; Potency, µM (highest dose often 28.7 µM), hits mostly inhibitors; hit rate 5.9% among 310,000
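Here the parasites carry a stable luciferase gene and grow inside erythrocytes in Albumax-based RPMI medium with compound for one erythrocytic cycle. Activity is scored as loss of luminescent signal.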
Pf growth 96h – P. falciparum growth inhibition at 96 hour, primary screen for plastid delayed-death inhibitors | P. falciparum luciferase reporter growth, 96 h | Potency, µM (doses to about 28.7 µM), actives largely listed as inhibitors | hit rate 6.9% among 320,000
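Plates of compound plus infected erythrocytes (2% hematocrit, 0.05% parasitemia final) incubate 96 hours, 37 C, 5% CO2. Detection reagent added; reduced luminescence from the parasites' luciferase reporter flags inhibition.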
Of the large screens only hits and unclear results are named; the others gave an inactive call. Unless noted, calls follow the shape of the dose curve; as a rule, active = well fitted inhibition curve with a large enough effect; inconclusive = small, poorly fitted or top-dose-only effect, or another doubt; inactive = no such curve, though single readings can be large or run the other way.

C/C=C/Cn1c(N(C)Cc2ccccc2)nc2c1c(=O)[nH]c(=O)n2C	Pf growth 48h inconclusive, Pf growth 96h 8.3µM
CN1C(=O)C(CC(=O)N2CCN(C(c3ccccc3)c3ccccc3)CC2)N(C)C1=O (configuration not stated)	Pf growth 48h 12µM, Pf growth 96h inconclusive
COc1ccccc1Nc1cc(C(=O)NC2CCC(C)CC2)c2ccccc2n1 (configuration not stated)	none (no result: HCV inhibitor, Pf growth 48h, Pf growth 96h)
COc1ccc(NS(=O)(=O)c2ccc(C(=O)NCC3(N4CCOCC4)CCCCC3)cc2)cc1	HCV inhibitor inconclusive (no result: Pf growth 48h, Pf growth 96h)
COC(=O)c1ccc(CSc2ccc3nnc(-c4ccccn4)n3n2)o1	Pf growth 48h inconclusive, Pf growth 96h 10µM
COc1ccc(C(=S)N2CCOCC2)cc1OC(=O)c1ccc(C)cc1	Pf growth 96h 2.9µM
CCN(c1ccccc1)S(=O)(=O)c1ccc(OC)c(NC(=O)c2ccco2)c1	none (no result: HCV inhibitor, Pf growth 48h, Pf growth 96h)
Cc1cccc(C(=O)Nc2ccc(C(=O)OCc3cc(=O)n4c5c(sc4n3)CCCC5)cc2)c1	none (no result: HCV inhibitor, Pf growth 48h, Pf growth 96h)
CC1CCN(C(=O)CN2CCSc3ccccc32)CC1	none (no result: HCV inhibitor, Pf growth 48h, Pf growth 96h)
O=c1cc(O)c2sc3nc4c(c(C(F)(F)F)c3c2[nH]1)CCCCC4	Pf growth 48h 2.1µM
O=S(=O)(c1ccc(F)cc1)N1CCC(c2nc3ccccc3[nH]2)CC1	HCMV inh inconclusive, Pf growth 48h inconclusive
CCCCc1cc(=O)oc2cc(C)cc(OCC(=O)NCc3ccccn3)c12	HCV inhibitor inconclusive, Pf growth 48h 2.94µM, Pf growth 96h 2.62µM
CCc1ccc(S(=O)(=O)N(C(C)=O)c2ccc3oc4c(c3c2)CCCC4)cc1	HCMV inh -92 (no result: HCV inhibitor, Pf growth 48h, Pf growth 96h)
CCn1ncc(C2=NOC(C(=O)Nc3cnn(C45CC6CC(CC(C6)C4)C5)c3)C2)c1C (configuration not stated)	HCMV inh -82.8, Pf growth 48h 5.86µM
Cc1c(C)n(Cc2ccc(F)cc2)c2ccc(C(=O)Nc3ccc(Cl)cc3)cc12	none (no result: HCV inhibitor, Pf growth 48h, Pf growth 96h)
Cc1nn(C)c(C)c1/C=N/NC(=O)C(C)(C)Oc1ccc(Cl)cc1	none (no result: Pf growth 96h)
COC(=O)c1cn(-c2ccccc2)nc1-c1ccccc1	HCV inhibitor 11µM (no result: Pf growth 48h)
CC(=O)N1CC=C2C(C#N)=C(N)C(C#N)(C#N)[C@H](c3ccoc3)[C@H]2C1	none
Cc1ccc(C(=O)Nc2cccc(C(=O)O)c2)cc1S(=O)(=O)N1CCOCC1	none (no result: Pf growth 96h)
Cc1ccc2c(c1)[C@H]1[C@H](CO2)[C@H](c2ccccc2)[C@]2(C)C(=O)Nc3cc(F)c(F)cc3C(=O)N12	HCMV inh -70, HCV inhibitor inconclusive (no result: Pf growth 48h, Pf growth 96h)
Cc1nn2c(NCC(C)C)c3c(nc2c1-c1ccccc1)CCC3	HCV inhibitor 6.3µM, Pf growth 48h inconclusive, Pf growth 96h inconclusive (no result: HCMV inh)
CCCN(CCC)C(=O)COc1cc(=O)n(CC)c2ccccc12	Pf growth 96h inconclusive
COc1ccc(NC(=O)CCCSc2nc(-c3ccco3)cc(C(F)(F)F)n2)cc1	none (no result: HCV inhibitor, Pf growth 48h, Pf growth 96h)
CCOC(=O)[C@H]1[C@H]2COc3ccc(C)cc3[C@@H]2N2C(=O)c3ccc(Cl)cc3NC(=O)[C@@]12C	none (no result: Pf growth 48h, Pf growth 96h)
COc1cc(OC)c(NC(=O)c2oc3ccc4c(c3c2C)C(=O)CC(C)(C)O4)cc1Cl	none (no result: HCV inhibitor, Pf growth 48h, Pf growth 96h)
O=C(CCCN1C(=O)/C(=C\c2cccs2)SC1=S)Nc1cccc(C(=O)O)c1	HCMV inh inconclusive
Cc1nn(-c2ccccc2)c(N2CCCC2)c1/C=N/NC(=O)c1ccccc1O	HCV inhibitor inconclusive, Pf growth 48h 8.28µM, Pf growth 96h 13.1µM
COc1ccccc1N=c1sc2ccccc2n1C	HCV inhibitor 1.8µM (no result: Pf growth 96h)
CCOc1ccccc1N(CC)C(=O)c1cc2c(=O)[nH]c3ccc(C)cc3c2s1	none (no result: HCV inhibitor, Pf growth 48h, Pf growth 96h)
Cc1csc(C(C)NC(=O)c2ccc(OC3CCN(CCc4ccccc4)CC3)cc2)n1 (configuration not stated)	Pf growth 48h 10µM
O=C(N=Nc1c(O)[nH]c2ccccc12)c1cccc(S(=O)(=O)N2CCCCC2)c1	Pf growth 48h 9.3µM, Pf growth 96h 3.3µM
O=C(CCC1N=C2c3ccccc3N=C(SCc3cccc(F)c3)N2C1=O)NCc1cccs1 (configuration not stated)	none (no result: HCV inhibitor, Pf growth 48h, Pf growth 96h)
